The source made the active and inactive calls. The rule behind the calls is not given here.

The target of one experiment is L-lactate dehydrogenase (Plasmodium falciparum (isolate CDC / Honduras)) (UniProt Q27743). Put plainly: PfLDH activity inhibition – cell lysate, 3D7 strain, counter-screen for P. falciparum growth inhibition project (AID 2304).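 Note: 0% = vehicle and 100% = reference inhibitor.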 Conditions: P. falciparum 3D7 crude extract, LDH APAD/NBT absorbance; at 2 µM; hits give high values.
Sequence of L-lactate dehydrogenase (Plasmodium falciparum (isolate CDC / Honduras)) (Q27743 whole entry, looked up): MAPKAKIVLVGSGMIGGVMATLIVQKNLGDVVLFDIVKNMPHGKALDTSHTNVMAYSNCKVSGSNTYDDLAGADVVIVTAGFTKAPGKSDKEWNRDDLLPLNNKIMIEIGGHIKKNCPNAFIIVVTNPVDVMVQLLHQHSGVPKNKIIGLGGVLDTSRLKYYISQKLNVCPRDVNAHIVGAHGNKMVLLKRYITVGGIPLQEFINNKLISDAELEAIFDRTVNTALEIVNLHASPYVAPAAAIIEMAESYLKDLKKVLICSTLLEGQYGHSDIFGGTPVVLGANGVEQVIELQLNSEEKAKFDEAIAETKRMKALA
For orientation: inhibition means the relative decrease from the control value, in per cent. Turning to `COC(=O)c1ccc(CCCNCC(O)c2cccc(C(F)(F)F)c2)cc1` (stereo not given), the inhibition is 4% (inactive).
With `O=C(Nc1cc(C(F)(F)F)cc(C(F)(F)F)c1)Nc1cc(C(F)(F)F)cc(C(F)(F)F)c1`, the inhibition was -7% (inactive).
Take `COc1ccc2ncc(F)c(CCN3CCC(NCc4cc(Br)c5c(c4)OCCO5)CC3)c2n1`: the inhibition was -2% (inactive).
Still for that read-out and setting: the same measure for `O=C(Nc1ccc(F)cc1)c1nc2ccccc2nc1Cl`: -1% (inactive); for `CCOC(=O)c1ccc(NC(=O)Nc2cccc(-c3cccc(-c4nc5ccccc5[nH]4)c3)c2)cc1`: -3% (inactive).
On to `CCCCCCCCN1CCN(CCCCCCNc2c3ccccc3nc3ccccc23)CC1`, for which the inhibition was -4% (inactive).
As to `CCC(C(=O)Nc1ccccc1)n1nc(-c2ccc(C)c(S(=O)(=O)N3CCCCC3)c2)ccc1=O` (stereo not given), the inhibition was 4% (inactive).
With `CC(C)(C)c1ccc(CNC(=O)c2ccc(CNC3CCC(N)CC3)s2)cc1` (stereo not given), the inhibition is 4% (inactive).
Consider `COc1ccc2nccc(N3CCC(CCNCc4cc5c(cn4)OCCO5)CC3)c2c1`, for which the inhibition was 6% (inactive).
On to `O=C(NC1CCC(N2CCC(c3nc4ccccc4s3)CC2)CC1)c1cc2ccccc2[nH]1` (stereo not given), for which the inhibition was -1% (inactive).
Regarding `COc1cc(NC(=O)c2cccs2)c(OC)cc1NC(=O)Nc1cccc(Cl)c1`, the inhibition was -3% (inactive).
As to `CNC(=O)c1cc(S(=O)(=O)Nc2ccc(OC)cc2)cs1`, the inhibition is -6% (inactive).
Same read-out and setting: the same measure for `CN(C)CCOc1ccc(N2CCN(CCCCNC(=O)c3ccc(NC(=O)c4ccc(Cl)cc4)cc3)CC2)cc1`: 0% (inactive); for `C[C@@H]1CN(C(c2cccc(O)c2)c2cccc(C(=O)N(C)c3cccc(F)c3)c2)[C@@H](C)CN1C(c1cccc(O)c1)c1cccc(C(=O)N(C)c2cccc(F)c2)c1` (stereo not given in full): 0% (inactive).
Take `COc1ccc2nc(C)cc(NN=Cc3cccc(Cl)c3)c2c1`: the inhibition was 7% (inactive).
Turning to `FC(F)(F)c1ccc2nc(-c3ccc(-c4ccc(CNCC5CCCO5)cc4)cc3)[nH]c2c1` (stereo not given), the inhibition was -3% (inactive).
As for `COc1ccc2c(NN=Cc3cccc([N+](=O)[O-])c3)ccnc2c1`, the inhibition is 5% (inactive).
Still for that read-out and setting: the same measure for `CC(C)(C)c1ccc2nccc(Nc3cccc(O)c3)c2c1`: 0% (inactive); for `COc1ccccc1-c1sccc1C(=O)NC1(c2cc(Cl)cc(Cl)c2)CCCC1`: -3% (inactive).
In the case of `COc1ccc(-n2ccnc2)cc1CNC1CCN(CC2Cn3c(=O)ccc4ccc(F)c2c43)CC1` (stereo not given), the inhibition was -1% (inactive).
For `COc1ccc(-c2nc(NC(=O)CSc3ccc([N+](=O)[O-])cc3)sc2C)cc1`, the inhibition was -1% (inactive).
Still for that read-out and setting: the value for `Cc1cc(NN=Cc2ccc(F)cc2)c2cc(C(F)(F)F)ccc2n1` was -2% (inactive); that for `NC1=NC2(CCCCC2)N(OCC2CCCCC2)C(N)=N1` was 0% (inactive); that for `Cc1[nH]c(C)c(-c2ccc(OCc3cc(F)cc(F)c3)nc2)c(=O)c1Cl` was -6% (inactive).
For the compound `O=C(Nc1cccc(CN2CCCN(CCc3ccccc3)CC2)c1)c1cc2ccccc2s1`, the inhibition was 4% (inactive).
In the case of `O=C1NC(c2ccccc2)C2(CCN(CC(O)COc3cccc4ncccc34)CC2)O1` (stereo not given), the inhibition was -4% (inactive).
Consider `O=C(Nc1cccc(CN2CCN(Cc3cccc(O)c3)CC2)c1)c1cc2ccccc2s1`, for which the inhibition was 0% (inactive).
Turning to `O=S(=O)(Nc1ccc(-c2ccc(CN3CCCC3)cc2)cc1)c1cccc2cccnc12`, the inhibition is -8% (inactive).
With `CCCC(C)n1ccc2c3c(N)nc(N)nc3ccc21` (stereo not given), the inhibition is -2% (inactive).
For the compound `CC(CN(C)C)C(=O)Nc1cccc(-c2ccc(-c3nc4ccccc4[nH]3)cc2)c1` (stereo not given), the inhibition was -8% (inactive).
`O=C(NCCCCN1CCC(c2ccc(-c3ccco3)cc2)CC1)c1ccc(NC(=O)c2ccc(Cl)cc2)cc1`: the inhibition is 6% (inactive).
Still for that read-out and setting: the same measure for `CCc1ccc(NC(=O)c2ccc(CN3CCCN(CCC(C)C)CC3)cc2)cc1`: -7% (inactive).
For `O=C(Nc1ccc(C(F)(F)F)cc1)Nc1cccc([N+](=O)[O-])c1`, the inhibition is 4% (inactive).
With `CC(C)(C)c1ccc(CN(C[C@@H](O)CNS(=O)(=O)c2cc(Cl)cc(Cl)c2)C(C)(C)C)cc1`, the inhibition was -8% (inactive).
`CCCCCN1CCCC(CNS(=O)(=O)c2ccc(C(=O)Nc3ccc(C(F)(F)F)cc3)cc2)C1` (stereo not given): the inhibition was -2% (inactive).
On the same count and under the same terms, the value for `CC(C)(C)N1CCC(N(Cc2ccc(-c3ccc(C(F)(F)F)cc3)cc2)C(=O)Cn2c(CCc3cccc(F)c3F)cc(=O)c3cccnc32)CC1` was -1% (inactive); that for `CS(=O)(=O)NCCCNCc1ccc(-c2cccc(-c3nc4ccc(F)cc4[nH]3)c2)cc1` was 5% (inactive); that for `OC[C@H]1CCCN1CC#Cc1cc2c(Nc3ccc(OCc4cccc(F)c4)c(Cl)c3)ncnc2s1` was -2% (inactive).
For `Nc1ccc(-c2nc3ccc(-c4ccc5nc(-c6ccc(N)cc6)[nH]c5c4)cc3[nH]2)cc1`, the inhibition is 6% (inactive).
Turning to `Cc1cccc2[nH]c(-c3ccc(-c4cccc(C(=O)NCCc5cn(C)cn5)c4)s3)nc12`, the inhibition is -7% (inactive).

Tested on in another experiment: not listed separately
Nature of the experiment: inhibition of 3D7 malaria parasite growth – strain 3D7 (AID 2306).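 Note: 0% = DMSO wells and 100% = chloroquine plus artemisinin control wells.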 Conditions: P. falciparum 3D7 erythrocytic growth, LDH absorbance, 72 h; at 2 µM; hits give high values.
Regarding `COC(=O)c1ccc(CCCNCC(O)c2cccc(C(F)(F)F)c2)cc1` (stereo not given), the growth inhibition was 97% (active).
Regarding `O=C(Nc1cc(C(F)(F)F)cc(C(F)(F)F)c1)Nc1cc(C(F)(F)F)cc(C(F)(F)F)c1`, the growth inhibition is 97% (active).
Turning to `COc1ccc2ncc(F)c(CCN3CCC(NCc4cc(Br)c5c(c4)OCCO5)CC3)c2n1`, the growth inhibition was 100% (active).
As to `O=C(Nc1ccc(F)cc1)c1nc2ccccc2nc1Cl`, the growth inhibition is 80% (active).
Consider `CCOC(=O)c1ccc(NC(=O)Nc2cccc(-c3cccc(-c4nc5ccccc5[nH]4)c3)c2)cc1`, for which the growth inhibition is 100% (active).
Consider `CCCCCCCCN1CCN(CCCCCCNc2c3ccccc3nc3ccccc23)CC1`, for which the growth inhibition was 101% (active).
The same measure, in the same setting: the value for `CCC(C(=O)Nc1ccccc1)n1nc(-c2ccc(C)c(S(=O)(=O)N3CCCCC3)c2)ccc1=O` (stereo not given) was 85% (active); that for `CC(C)(C)c1ccc(CNC(=O)c2ccc(CNC3CCC(N)CC3)s2)cc1` (stereo not given) was 100% (active); that for `COc1ccc2nccc(N3CCC(CCNCc4cc5c(cn4)OCCO5)CC3)c2c1` was 100% (active).
Regarding `O=C(NC1CCC(N2CCC(c3nc4ccccc4s3)CC2)CC1)c1cc2ccccc2[nH]1` (stereo not given), the growth inhibition is 94% (active).
As to `COc1cc(NC(=O)c2cccs2)c(OC)cc1NC(=O)Nc1cccc(Cl)c1`, the growth inhibition was 83% (active).
The same measure, in the same setting: the same measure for `CNC(=O)c1cc(S(=O)(=O)Nc2ccc(OC)cc2)cs1`: 95% (active).
For `CN(C)CCOc1ccc(N2CCN(CCCCNC(=O)c3ccc(NC(=O)c4ccc(Cl)cc4)cc3)CC2)cc1`, the growth inhibition was 99% (active).
As for `C[C@@H]1CN(C(c2cccc(O)c2)c2cccc(C(=O)N(C)c3cccc(F)c3)c2)[C@@H](C)CN1C(c1cccc(O)c1)c1cccc(C(=O)N(C)c2cccc(F)c2)c1` (stereo not given in full), the growth inhibition is 91% (active).
Regarding `COc1ccc2nc(C)cc(NN=Cc3cccc(Cl)c3)c2c1`, the growth inhibition is 101% (active).
`FC(F)(F)c1ccc2nc(-c3ccc(-c4ccc(CNCC5CCCO5)cc4)cc3)[nH]c2c1` (stereo not given): the growth inhibition is 101% (active).
Consider `COc1ccc2c(NN=Cc3cccc([N+](=O)[O-])c3)ccnc2c1`, for which the growth inhibition is 101% (active).
Still for that read-out and setting: the same measure for `CC(C)(C)c1ccc2nccc(Nc3cccc(O)c3)c2c1`: 99% (active); for `COc1ccccc1-c1sccc1C(=O)NC1(c2cc(Cl)cc(Cl)c2)CCCC1`: 88% (active).
Still for that read-out and setting: the same measure for `COc1ccc(-n2ccnc2)cc1CNC1CCN(CC2Cn3c(=O)ccc4ccc(F)c2c43)CC1` (stereo not given): 99% (active); for `COc1ccc(-c2nc(NC(=O)CSc3ccc([N+](=O)[O-])cc3)sc2C)cc1`: 101% (active); for `Cc1cc(NN=Cc2ccc(F)cc2)c2cc(C(F)(F)F)ccc2n1`: 101% (active).
Same read-out and setting: the value for `NC1=NC2(CCCCC2)N(OCC2CCCCC2)C(N)=N1` was 96% (active); that for `Cc1[nH]c(C)c(-c2ccc(OCc3cc(F)cc(F)c3)nc2)c(=O)c1Cl` was 97% (active); that for `O=C(Nc1cccc(CN2CCCN(CCc3ccccc3)CC2)c1)c1cc2ccccc2s1` was 93% (active).
Turning to `O=C1NC(c2ccccc2)C2(CCN(CC(O)COc3cccc4ncccc34)CC2)O1` (stereo not given), the growth inhibition is 92% (active).
With `O=C(Nc1cccc(CN2CCN(Cc3cccc(O)c3)CC2)c1)c1cc2ccccc2s1`, the growth inhibition is 86% (active).
In the case of `O=S(=O)(Nc1ccc(-c2ccc(CN3CCCC3)cc2)cc1)c1cccc2cccnc12`, the growth inhibition was 91% (active).
As for `CCCC(C)n1ccc2c3c(N)nc(N)nc3ccc21` (stereo not given), the growth inhibition is 94% (active).
In the case of `CC(CN(C)C)C(=O)Nc1cccc(-c2ccc(-c3nc4ccccc4[nH]3)cc2)c1` (stereo not given), the growth inhibition was 98% (active).
Regarding `O=C(NCCCCN1CCC(c2ccc(-c3ccco3)cc2)CC1)c1ccc(NC(=O)c2ccc(Cl)cc2)cc1`, the growth inhibition was 100% (active).
On the same count and under the same terms, the same measure for `CCc1ccc(NC(=O)c2ccc(CN3CCCN(CCC(C)C)CC3)cc2)cc1`: 96% (active); for `O=C(Nc1ccc(C(F)(F)F)cc1)Nc1cccc([N+](=O)[O-])c1`: 101% (active); for `CC(C)(C)c1ccc(CN(C[C@@H](O)CNS(=O)(=O)c2cc(Cl)cc(Cl)c2)C(C)(C)C)cc1`: 98% (active).
Same read-out and setting: the same measure for `CCCCCN1CCCC(CNS(=O)(=O)c2ccc(C(=O)Nc3ccc(C(F)(F)F)cc3)cc2)C1` (stereo not given): 94% (active).
The same measure, in the same setting: the value for `CC(C)(C)N1CCC(N(Cc2ccc(-c3ccc(C(F)(F)F)cc3)cc2)C(=O)Cn2c(CCc3cccc(F)c3F)cc(=O)c3cccnc32)CC1` was 102% (active); that for `CS(=O)(=O)NCCCNCc1ccc(-c2cccc(-c3nc4ccc(F)cc4[nH]3)c2)cc1` was 98% (active); that for `OC[C@H]1CCCN1CC#Cc1cc2c(Nc3ccc(OCc4cccc(F)c4)c(Cl)c3)ncnc2s1` was 89% (active).
Consider `Nc1ccc(-c2nc3ccc(-c4ccc5nc(-c6ccc(N)cc6)[nH]c5c4)cc3[nH]2)cc1`, for which the growth inhibition is 101% (active).
For `Cc1cccc2[nH]c(-c3ccc(-c4cccc(C(=O)NCCc5cn(C)cn5)c4)s3)nc12`, the growth inhibition was 92% (active).

For the origin of these results see PubChem BioAssay.
